# From PubChem BioAssay AID1159580 (chemical genetic matrix, 2015)
# Where “and” joins values, the source holds several entries; their conditions need not be identical. Equal entries are not always repeated. About 2,000 (36%) of roughly 5,500 compounds were called active. Another 18% or so got no clear call; they are omitted. Some of the results follow. Values without a mark were called inactive. Rule as the data show it: active = normalized growth mostly below about 0.91 (no sharp cut-off); inconclusive = no clear call, values can overlap the other calls; inactive = mostly above about 0.92.
# Experiment: chemical genetic growth profiling, strain panel (AID 1159580);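 also: tested at 20 µM; growth read once vehicle control cultures reached saturation at 30 °C; 1 = growth at the plate median or of vehicle wells; lower values mean less growth of the strain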
# Conditions: growth OD
# [1] = S. cerevisiae deletion strains, locus YAL040C, strain CLN3, hits give low values
# [2] = S. cerevisiae deletion strains, locus YER002W, strain NOP16, hits give low values
# [3] = S. cerevisiae deletion strains, locus YMR263W, strain SAP30, hits give low values
# [4] = S. cerevisiae deletion strains, locus YNL175C, strain NOP13, hits give low values
# [5] = S. cerevisiae deletion strains, locus YNL197C, strain WHI3, hits give low values
# [6] = S. cerevisiae deletion strains, locus YNL224C, strain SQS1, hits give low values
# [7] = S. cerevisiae deletion strains, locus YNL322C, strain KRE1, hits give low values
# [8] = S. cerevisiae deletion strains, locus YOR083W, strain WHI5 (second series), hits give low values
# [9] = S. cerevisiae deletion strains, locus YPL241C, strain CIN2, hits give low values
smiles,measurement,setting,value
Cc1nc(-c2ccc(-c3ccc(C(=O)N4CCc5cc6c(cc54)C4(CCN(C)CC4)CO6)cc3)c(C)c2)no1,normalized growth,[1],0.967
same,normalized growth,"S. cerevisiae deletion strains, locus YCL061C, strain MRC1 (second series), hits give low values",0.902 (active)
same,normalized growth,"S. cerevisiae deletion strains, locus YDR363W, strain ESC2, hits give low values",0.991
same,normalized growth,[2],0.991
same,normalized growth,"S. cerevisiae deletion strains, locus YJR075W, strain HOC1, hits give low values",0.898 (active)
same,normalized growth,[3],1
same,normalized growth,[4],0.964
same,normalized growth,[5],0.989
same,normalized growth,[6],0.961
same,normalized growth,[7],0.64 (active)
same,normalized growth,[8],0.677 (active)
same,normalized growth,"S. cerevisiae deletion strains, locus YPL055C, strain LGE1, hits give low values",1.04
same,normalized growth,[9],0.907 (active)
CC(=O)NCCc1c[nH]c2ccc(O)cc12,normalized growth,[1],1
same,normalized growth,"S. cerevisiae deletion strains, locus YBR021W, strain FUR4, hits give low values",1.03
same,normalized growth,"S. cerevisiae deletion strains, locus YBR229C, strain ROT2, hits give low values",0.96
same,normalized growth,"S. cerevisiae deletion strains, locus YCL029C, strain bik1, hits give low values",0.98
same,normalized growth,"S. cerevisiae deletion strains, locus YDL035C, strain GPR1, hits give low values",1.01
same,normalized growth,"S. cerevisiae deletion strains, locus YDL074C, strain BRE1, hits give low values",0.953
same,normalized growth,"S. cerevisiae deletion strains, locus YDL101C, strain DUN1, hits give low values",0.977
same,normalized growth,"S. cerevisiae deletion strains, locus YDL134C, strain PPH21, hits give low values",0.993
same,normalized growth,"S. cerevisiae deletion strains, locus YDL185W, strain tfp1, hits give low values",0.983
same,normalized growth,"S. cerevisiae deletion strains, locus YDL192W, strain arf1, hits give low values",0.982
same,normalized growth,"S. cerevisiae deletion strains, locus YDR101C, strain arx1, hits give low values",0.929
same,normalized growth,"S. cerevisiae deletion strains, locus YDR150W, strain NUM1, hits give low values",1.01
same,normalized growth,"S. cerevisiae deletion strains, locus YDR162C, strain NBP2, hits give low values",0.999
same,normalized growth,"S. cerevisiae deletion strains, locus YDR318W, strain mcm21, hits give low values",0.992
same,normalized growth,"S. cerevisiae deletion strains, locus YDR388W, hits give low values",0.991
same,normalized growth,"S. cerevisiae deletion strains, locus YDR502C, strain sam2, hits give low values",0.985
same,normalized growth,"S. cerevisiae deletion strains, locus YEL061C, strain CIN8, hits give low values",0.984
same,normalized growth,[2],0.993
same,normalized growth,"S. cerevisiae deletion strains, locus YER110C, hits give low values",0.986
same,normalized growth,"S. cerevisiae deletion strains, locus YER155C, strain BEM2, hits give low values",0.998
same,normalized growth,"S. cerevisiae deletion strains, locus YER167W, strain BCK2, hits give low values",0.992
same,normalized growth,"S. cerevisiae deletion strains, locus YGL078C, strain dbp3, hits give low values",0.999
same,normalized growth,"S. cerevisiae deletion strains, locus YGL086W, strain mad1, hits give low values",0.962
same,normalized growth,"S. cerevisiae deletion strains, locus YGL248W, strain PDE1, hits give low values",0.98
same,normalized growth,"S. cerevisiae deletion strains, locus YGR078C, strain PAC10, hits give low values",1.01
same,normalized growth,"S. cerevisiae deletion strains, locus YGR135W, strain pre9, hits give low values",1.06
same,normalized growth,"S. cerevisiae deletion strains, locus YGR252W, strain gcn5, hits give low values",1.05
same,normalized growth,"S. cerevisiae deletion strains, locus YHR030C, strain SLT2, hits give low values",0.997
same,normalized growth,"S. cerevisiae deletion strains, locus YHR079C, strain IRE1 (second series), hits give low values",0.992
same,normalized growth,"S. cerevisiae deletion strains, locus YHR094C, strain hxt1, hits give low values",0.991
same,normalized growth,"S. cerevisiae deletion strains, locus YHR129C, strain ARP1, hits give low values",0.993
same,normalized growth,"S. cerevisiae deletion strains, locus YHR200W, strain rpn10, hits give low values",0.989
same,normalized growth,"S. cerevisiae deletion strains, locus YIL066C, strain RNR3, hits give low values",0.956
same,normalized growth,"S. cerevisiae deletion strains, locus YIL073C, strain SPO22, hits give low values",0.989
same,normalized growth,"S. cerevisiae deletion strains, locus YIL125W, strain kgd1, hits give low values",0.988
same,normalized growth,"S. cerevisiae deletion strains, locus YIR030C, strain dcg1, hits give low values",0.997
same,normalized growth,"S. cerevisiae deletion strains, locus YJL095W, strain BCK1, hits give low values",0.982
same,normalized growth,"S. cerevisiae deletion strains, locus YJL134W, strain LCB3, hits give low values",0.992
same,normalized growth,"S. cerevisiae deletion strains, locus YJL168C, strain set2, hits give low values",0.995
same,normalized growth,"S. cerevisiae deletion strains, locus YJL187C, strain SWE1 (second series), hits give low values",0.95
same,normalized growth,"S. cerevisiae deletion strains, locus YJR043C, strain POL32, hits give low values",0.99
same,normalized growth,"S. cerevisiae deletion strains, locus YKL009W, strain mrt4, hits give low values",0.978
same,normalized growth,"S. cerevisiae deletion strains, locus YKL068W, hits give low values",0.986
same,normalized growth,"S. cerevisiae deletion strains, locus YKL085W, strain MDH1 (second series), hits give low values",0.982
same,normalized growth,"S. cerevisiae deletion strains, locus YKL085W, strain MDH1, hits give low values",0.982
same,normalized growth,"S. cerevisiae deletion strains, locus YKL190W, strain CNB1, hits give low values",0.993
same,normalized growth,"S. cerevisiae deletion strains, locus YKR001C, strain vps1, hits give low values",0.978
same,normalized growth,"S. cerevisiae deletion strains, locus YLR039C, strain RIC1, hits give low values",0.95
same,normalized growth,"S. cerevisiae deletion strains, locus YLR058C, strain SHM2, hits give low values",0.982
same,normalized growth,"S. cerevisiae deletion strains, locus YLR102C, strain apc9, hits give low values",0.999
same,normalized growth,"S. cerevisiae deletion strains, locus YLR262C, strain YPT6, hits give low values",0.967
same,normalized growth,"S. cerevisiae deletion strains, locus YLR268W, strain sec22, hits give low values",0.983
same,normalized growth,"S. cerevisiae deletion strains, locus YLR330W, strain CHS5, hits give low values",0.989
same,normalized growth,"S. cerevisiae deletion strains, locus YLR342W, strain FKS1 (second series), hits give low values",1.07
same,normalized growth,"S. cerevisiae deletion strains, locus YLR371W, strain rom2, hits give low values",1.02
same,normalized growth,"S. cerevisiae deletion strains, locus YLR418C, strain cdc73, hits give low values",1.05
same,normalized growth,"S. cerevisiae deletion strains, locus YML016C, strain PPZ1, hits give low values",0.992
same,normalized growth,"S. cerevisiae deletion strains, locus YML032C, strain rad52, hits give low values",0.978
same,normalized growth,"S. cerevisiae deletion strains, locus YML124C, strain tub3, hits give low values",0.995
same,normalized growth,"S. cerevisiae deletion strains, locus YMR078C, strain ctf18, hits give low values",0.99
same,normalized growth,"S. cerevisiae deletion strains, locus YMR223W, strain ubp8, hits give low values",1.03
same,normalized growth,[3],1 and 0.976
same,normalized growth,"S. cerevisiae deletion strains, locus YMR307W, strain GAS1, hits give low values",1.05
same,normalized growth,"S. cerevisiae deletion strains, locus YNL067W, strain RPL9B, hits give low values",0.959
same,normalized growth,"S. cerevisiae deletion strains, locus YNL128W, strain TEP1, hits give low values",1.01
same,normalized growth,[4],1.01
same,normalized growth,[5],1.01
same,normalized growth,[6],1.02
same,normalized growth,"S. cerevisiae deletion strains, locus YNL233W, strain BNI4, hits give low values",0.966
same,normalized growth,"S. cerevisiae deletion strains, locus YNL250W, strain rad50, hits give low values",0.967
same,normalized growth,"S. cerevisiae deletion strains, locus YNL271C, strain bni1, hits give low values",0.982
same,normalized growth,"S. cerevisiae deletion strains, locus YNL298W, strain CLA4, hits give low values",1
same,normalized growth,"S. cerevisiae deletion strains, locus YNL307C, strain MCK1, hits give low values",0.987
same,normalized growth,[7],1.02 and 0.994
same,normalized growth,"S. cerevisiae deletion strains, locus YNR052C, strain pop2, hits give low values",0.996
same,normalized growth,"S. cerevisiae deletion strains, locus YOL006C, strain TOP1, hits give low values",0.933
same,normalized growth,"S. cerevisiae deletion strains, locus YOL012C, strain htz1",1.04
same,normalized growth,"S. cerevisiae deletion strains, locus YOL147C, strain pex11, hits give low values",0.993
same,normalized growth,"S. cerevisiae deletion strains, locus YOR061W, strain CKA2, hits give low values",0.963
same,normalized growth,"S. cerevisiae deletion strains, locus YOR069W, strain VPS5, hits give low values",0.997
same,normalized growth,[8],1.01
same,normalized growth,"S. cerevisiae deletion strains, locus YOR136W, strain idh2, hits give low values",0.989
same,normalized growth,"S. cerevisiae deletion strains, locus YOR144C, strain elg1, hits give low values",0.994
same,normalized growth,"S. cerevisiae deletion strains, locus YOR184W, strain ser1, hits give low values",1
same,normalized growth,"S. cerevisiae deletion strains, locus YOR316C, strain cot1, hits give low values",0.986
same,normalized growth,[9],1.01 and 0.993
same,normalized growth,"S. cerevisiae deletion strains, locus YPR119W, strain clb2, hits give low values",0.988
same,normalized growth,"S. cerevisiae deletion strains, locus YPR141C, strain kar3, hits give low values",0.981
same,normalized growth,"S. cerevisiae deletion strains, locus YPR163C, strain tif3, hits give low values",0.986
same,normalized growth,"S. cerevisiae deletion strains, locus YPR167C, strain met16, hits give low values",0.992
same,normalized growth,"S. cerevisiae deletion strains, strain wtn01, hits give low values",1
same,normalized growth,"S. cerevisiae strains, strain wild type, hits give low values",0.987
